Laboratory results from PubChem BioAssay (NCATS).
Inconclusive results are not listed. Values without a mark were called inactive. Calls of active or inactive are those of the source. The call rests on the fitted dose curve.
Potency means the concentration at half of the fitted maximal effect.

Test: Cell Viability - HepG2 (AID 433);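 further: potency for ATP loss meaning cytotoxicity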
Settings: qHTS
Source text: NIH Chemical Genomics Center [NCGC]
NIH Molecular Libraries Screening Centers Network [MLSCN]
National Institutes of Environmental Health Sciences [NIEHS]
National Toxicology Program [NTP]
We have developed a 1536-well cell-based assay for quantitative high throughput screening (qHTS) against a number of cell lines to determine in vitro cytotoxicity of small molecules. This particular assay uses the HepG2 cell line which is derived from hepatocellular carcinoma.
NCGC Assay Protocol Summary:
The CellTiter-Glo luminescent cell viability assay (Promega) is a homogeneous method to measure the number of viable cells in culture. The end point readout of this assay is based on quantitation of intracellular ATP, an indicator of metabolic activity, using the luciferase reaction. Luciferase catalyzes the oxidation of beetle Luciferin to oxyluciferin and light in the presence of ATP. The luminescent signal is proportional to amount of ATP present.
Using the CellTiter-Glo luminescent cell viability assay, the amount of cellular ATP was measured in the HepG2 cell line with complete culture medium following compound treatment for 40 hours. The assay was performed in opaque white Kalypsys 1536-well plates. In the screen, tamoxifen and doxorubicin were used as positive controls. Library compounds were measured for their ability to cause acute toxicity in the cell line, as reflected by a decrease in intracellular ATP levels, in a concentration-dependent manner. Data were normalized to the controls for basal activity (DMSO only) and 100% inhibition (100 uM tamoxifen). AC50 values were determined from concentration-response data modeled with the standard Hill equation.
qHTS protocol fo CellTiter Glo HepG2 cellular assay
[Step] [Parameter] [Value] [Description]
1. Reagent; 5 uL; 1500 HepG2 cells/well
2. Time; 5 hr; 37 °C incubation
4. Controls; 23 nL; Tamoxifen 0.34 uM to 100 uM & Doxorubicin 0.02 nM to 100 uM
5. Time; 40 hr; 37 °C incubation
6. Reagent; 5 uL; CellTiter Glo reagent
7. Time; 20 min; Room Temperature
8. Detection; Luminescence; Viewlux plate reader
Keywords: cell viability, cytotoxicity, HepG2 cell line, luminescence, NTPHTS, NTPHTS_NCGC, NIEHS, EPA, DSSTox, MLSMR, MLSCN, NIH Roadmap, qHTS, NCGC
With `CC(=O)CCC(C)=O` the Potency was over 92 µM.
`CCN(CC)N=O` showed a Potency of over 92 µM.
For `N#CCBr`, the Potency was over 92 µM.
For `O=P(OCCCl)(OCCCl)OCCCl`, the Potency was over 92 µM.
Compound `Nc1cc(Cl)cc(C(=O)O)c1Cl` has a Potency of over 92 µM.
`Nc1cc(Cl)cc(Cl)c1` gave a Potency of over 92 µM.
With `CC(=O)NNc1ccccc1` the Potency was over 92 µM.
`O=C(O)c1cc(Cl)ccc1Cl` gave a Potency of over 92 µM.
In the case of `CC(C)C#N`, the Potency is reported as over 92 µM.
Compound `CCCCOC(C)=O` has a Potency of over 92 µM.
For `CCCCC(=O)Cl`, the Potency was over 92 µM.
For `CCCCOCC1CO1` (stereo not given), the Potency was over 92 µM.
`BrCCc1ccccc1` gave a Potency of over 92 µM.
For `CCN(CC)CCO`, the Potency was over 92 µM.
`BrCC(Br)(Br)Br` showed a Potency of over 92 µM.
`OCCCCO` gave a Potency of over 92 µM.
`Oc1cc(Cl)ccc1Cl` showed a Potency of over 92 µM.
Compound `O=C(O)C(Cl)Br` (stereo not given) has a Potency of over 92 µM.
`CC(Cl)CCl` (stereo not given) gave a Potency of over 92 µM.
Work on `CN(C)c1ccc(N(C)C)cc1` yielded a Potency of over 92 µM.
`Cc1cc(-c2cc(C)c(N)c(C)c2)cc(C)c1N` showed a Potency of over 92 µM.
`O=C(O)c1cccc(Cl)c1` gave a Potency of over 92 µM.
With `C=C(C)CCl` the Potency was over 92 µM.
With `C=CC(=O)OCC(C)C` the Potency was over 92 µM.
For `CN1CSC(=S)N(C)C1`, the Potency was over 92 µM.
Compound `ClCC(Cl)Cl` has a Potency of over 92 µM.
`ClC=CCl` gave a Potency of over 92 µM.
`COc1ccccc1N` showed a Potency of over 92 µM.
`NNC(N)=S` gave a Potency of over 92 µM.
Compound `CSSC` has a Potency of over 92 µM.
For `Cc1ccc(N)c(N)c1`, the Potency was over 92 µM.
Work on `OCCOCCO` yielded a Potency of over 92 µM.
With `CCN(N=O)C(N)=O` the Potency was over 92 µM.
With `CN(C)c1ccc(N=Nc2ccccc2)cc1` the Potency was over 92 µM.
In the case of `COc1ccc(C=O)cc1`, the Potency is reported as over 92 µM.
In the case of `O=S(=O)(Cl)c1ccccc1`, the Potency is reported as over 92 µM.
Work on `c1ccc2c(c1)CCNC2` yielded a Potency of over 92 µM.
Compound `CC(C)Br` has a Potency of over 92 µM.
With `Oc1cc(Cl)c(Cl)c(Cl)c1` the Potency was 59.9 µM (active).
`ClCC(Cl)CCl` gave a Potency of over 92 µM.
